From PubChem
Shown are actives, neighbours in structure and some others; about 1.3% of the full set was active somewhere.
VLA-4 inh: inhibition in human VLA-4 binding assay, primary screen, VLA-4 allosteric modulator project, MLPCN library, flow cytometry, VLA-4 expressing cells; Integrin alpha-4 (Homo sapiens), P13612; ligand binding flow cytometry; inhibition, % (about 7 µM as worked out from the volumes in the protocol); hit rate 0.2% among 330,000; in the data active = inhibition above about 50%
GRK2 inh: compounds blocking aptamer binding on GRK2 – biochemical, human GRK2, bead flow cytometry, HTS, primary screen; FAM-aptamer displacement from GRK2; inhibition of aptamer binding, % at 10 µM; Beta-adrenergic receptor kinase 1 (Homo sapiens), P25098; hit rate 0.59% among 330,000; AID 488847, 2010;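 active = inhibition of aptamer binding above 40%, roughly 3 SD of noise, on plates passing a quality check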;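 note: median bead fluorescence of bound FAM aptamer so fluorescent compounds give negative values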
Beta2AR agonist: beta2AR agonists driving receptor internalization, primary screen, cell-based, FAP fluorogen, flow cytometry. Beta-2 adrenergic receptor (Homo sapiens), P07550. Am2.2-beta2AR cells. hit rate 0.43% among 340,000. response, % (test concentration not listed);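 active = response above a set limit, near 3 SD of response in nonfluorescent compounds, cut at about 42% in these data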
Target sequence (P07550 whole entry, looked up): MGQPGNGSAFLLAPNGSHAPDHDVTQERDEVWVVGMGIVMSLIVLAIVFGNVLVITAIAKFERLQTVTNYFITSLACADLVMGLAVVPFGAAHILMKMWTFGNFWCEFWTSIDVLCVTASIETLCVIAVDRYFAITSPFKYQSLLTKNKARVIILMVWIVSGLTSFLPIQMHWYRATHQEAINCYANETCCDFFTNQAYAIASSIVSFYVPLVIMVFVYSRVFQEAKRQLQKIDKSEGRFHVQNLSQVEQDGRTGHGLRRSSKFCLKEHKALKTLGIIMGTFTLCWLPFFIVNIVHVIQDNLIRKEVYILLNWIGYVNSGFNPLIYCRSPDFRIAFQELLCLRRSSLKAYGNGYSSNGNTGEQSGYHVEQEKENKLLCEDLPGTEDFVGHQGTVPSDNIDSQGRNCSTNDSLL
A1 inh: caspase 3/7 activation in MEF A1-2A-BIM cells, primary screen, A1 inhibitor project, cell-based, luminescence, HTS | Caspase-Glo 3/7 luminescence, 3 h; percent of clofoctol response, vehicle zero | caspase activation, % (concentration not given with the values) | hit rate 0.066% among 330,000 | AID 2462, 2010;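 active = over half of replicate activation scores above 10%, or exactly half above 10 with the replicate mean above 10; inconclusive = replicate mean below 10 yet half the replicates above 10; inactive = over half of replicates below 10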
NTR1 ag: agonists of human NTR1, primary screen, imaging, U2OS cells, beta-arrestin-GFP, high content | hit rate 0.17% among 330,000 | NTR1-U2OS beta-arrestin-GFP spot imaging, agonist mode | AID 493036, 2011 | Neurotensin receptor type 1 (Homo sapiens), P30989 | activation, % at 20 µM;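 active = activation at or above 40% of the spot to cytoplasm intensity ratio, with at least 20 cells analyzed; inconclusive = wells under 20 cells, flagged as cytotoxic or low count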;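 note: 0% = DMSO without peptide and 100% = 100 nM NTR1 peptide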
GRK2 CP1: GRK2 aptamer-displacing inhibitors, retest, confirmation, biochemical, cherry pick 1, bead flow cytometry; shares compounds with GRK2 inh; bead-bound GRK2, FAM-aptamer displacement; aptamer displacement, % at 10 µM; hit rate 4% among 2,000; AID 504451, 2011;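 active = aptamer displacement above 40%, near three times the noise of non-fluorescent compounds, on plates passing quality checks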;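 note: negative values mostly reflect intrinsic compound fluorescence rather than true enhancement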
Aptamer quench SP: counter-screen for GRK2 aptamer inhibitors: fluorescent aptamer quenchers | shares compounds with GRK2 inh | Carboxyfluorescein RNA aptamer on beads, flow cytometry quenching; active compounds read low | fluorescence response (% of DMSO), % at 10 µM | 2,000 tested, under 10 active | AID 504580;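 active = compounds that quench the bead-bound fluorescent RNA probe, cutting fluorescence to under half of the solvent control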;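 note: counterscreen run without GRK2 so only probe quenching by compound is measured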
GRK2 confirm 2: GRK2 aptamer-displacing inhibitors, hit retest, confirmation, biochemical, cherry pick 2, bead flow cytometry. shares compounds with GRK2 inh. bead-bound GRK2, FAM-aptamer displacement. inhibition of aptamer binding, % at 10 µM. 360 tested, under 10 active. AID 504782, 2011;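 active = inhibition of aptamer binding above 40%, about triple the noise seen with nonglowing compounds, on plates passing quality control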;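 note: negative values mostly come from compounds that fluoresce themselves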
FAM quench CP2: counter-screen for GRK2 binding hits: quenchers of fluorescent RNA aptamer | carboxyfluorescein RNA aptamer beads, flow cytometry quenching; active compounds read low | shares compounds with GRK2 inh | fluorescence response vs DMSO, % at 10 µM | 360 tested, under 10 active;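 active = response vs DMSO under 50%, meaning signal dropped by over half, treated as fluorescence quencher; inconclusive = no clear call, values can overlap the other calls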;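 note: labelled aptamer on streptavidin beads without GRK2 as a quench counter-screen; 100% = bead fluorescence of DMSO wells and lower means quenching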
Active calls of the source: *; ? = inconclusive; nt = no result shown.

SMILES	VLA-4 inh	GRK2 inh	Beta2AR agonist	A1 inh	NTR1 ag	GRK2 CP1	Aptamer quench SP	others
NC(=O)c1ncn([C@@H]2O[C@H](CNCc3cccn3-c3ccncc3)[C@@H](O)[C@H]2O)n1	nt	nt	1.1	nt	nt	nt	nt
O=C(NCc1ccc(F)cc1)C1CCCN(c2cnccn2)C1 (stereo unspecified)	7.9	4.0	-0.6	0.5	-1.1	nt	nt
CCOc1c2c(nc3ccc(Cl)cc13)CCC2	9.1	2.0	1.0	0.4	4.4	nt	nt	GRK2 confirm 2=17.6;FAM quench CP2=104.0
COc1ccc(NC(=O)c2ccccc2NC(=O)CSc2ccc(Cl)cc2)cc1	15.5	47.0*	-5.0	0.3	3.5	0.4	105.7
O=C(COC(=O)C1CCC1)NCc1ccc(F)cc1	-17.6	3.0	16.8	0.1	-0.3	nt	nt
C/C(=N\Nc1nc(C)cc(C)n1)c1ccc(N2CCOCC2)cc1	26.7	2.0	0.3	-0.3	-0.7	nt	nt
CN(C(=O)c1cccc(NC(=O)Cc2cccc(NC(=O)C3CCN(C(=O)C4CC4)CC3)c2)c1)C1CC1	nt	nt	0.7	nt	nt	nt	nt
CCCn1c(=N)c(C(=O)NCc2ccc3c(c2)OCO3)cc2c(=O)n3cccc(C)c3nc21	6.5	78.0*	1.2	-0.5	15.6	-2.4	93.5
CCn1cnc2cc(NCc3ccc(Br)cc3)ccc21	1.3	44.0*	nt	-0.8	-0.6	1.5	104.8
COc1cc(NC(=O)C2CC(=O)N(CCc3ccc(F)cc3)C2)cc(OC)c1OC (stereo unspecified)	-9.8	1.0	3.1	-0.1	1.6	nt	nt
Cc1ccccc1NC(=O)Cc1nc(COC(=O)Cc2c(F)cccc2Cl)cs1	1.2	0.0	-0.6	-0.8	-1.0	nt	nt
O=C(O)CN1C(=O)/C(=C\C(Br)=C\c2ccccc2)SC1=S	6.0	2.0	23.6	0.6	1.0	nt	nt
COc1cc(/C=C(\NC(C)=O)C(=O)O)cc(OC)c1OC	-4.9	7.0	3.8	0.6	1.9	nt	nt
COc1cc(NC(=O)C2CCCO2)c(C(=O)O)cc1OC (stereo unspecified)	15.8	38.0	-3.7	0.2	0.9	0.3	98.9
O=C(CCC(=O)N1CCN(Cc2ccccc2)CC1)Nc1nnc(C2CCCCC2)s1	9.2	0.0	-5.8	0.0	-0.2	nt	nt
S=C(N=Nc1ccccc1)NNc1ccccc1	14.9	42.0*	-7.5	-1.4	0.6	-4.5	97.7
Cc1ccc(OC(C)C(=O)N2CC(=O)Nc3ccccc32)cc1 (stereo unspecified)	-3.0	0.0	-1.8	0.1	0.5	nt	nt
CS(=O)(=O)Oc1ccc2c(c1)O/C(=C\c1cccc([N+](=O)[O-])c1)C2=O	2.6	1.0	1.5	0.6	4.5	nt	nt
COc1cc2c(cc1OC)C(C)N(S(=O)(=O)c1ccc(C)cc1)CC2 (stereo unspecified)	2.7	49.0*	-3.2	1.9	1.3	-10.5	94.3
COc1cnn(-c2ccc(C)cc2)c(=O)c1Cl	5.5	1.0	-1.6	-0.8	2.3	nt	nt
Cc1ccc(C2C3=C(CCCC3=O)Nc3nc(SCC(=O)NCc4ccco4)[nH]c(=O)c32)cc1 (stereo unspecified)	-6.6	2.0	-1.8	0.7	-0.4	nt	nt	GRK2 confirm 2=14.3;FAM quench CP2=101.0
